± gives the standard deviation of the averaged measurements.
Each compound was assayed against T1, MurF (UniProt P11880) (assay: relative enzymatic activity vs untreated control (fraction); higher = less inhibition). Conditions: 100 µM; incubation time: 2 h at 37 C.
T1 sequence (whole entry): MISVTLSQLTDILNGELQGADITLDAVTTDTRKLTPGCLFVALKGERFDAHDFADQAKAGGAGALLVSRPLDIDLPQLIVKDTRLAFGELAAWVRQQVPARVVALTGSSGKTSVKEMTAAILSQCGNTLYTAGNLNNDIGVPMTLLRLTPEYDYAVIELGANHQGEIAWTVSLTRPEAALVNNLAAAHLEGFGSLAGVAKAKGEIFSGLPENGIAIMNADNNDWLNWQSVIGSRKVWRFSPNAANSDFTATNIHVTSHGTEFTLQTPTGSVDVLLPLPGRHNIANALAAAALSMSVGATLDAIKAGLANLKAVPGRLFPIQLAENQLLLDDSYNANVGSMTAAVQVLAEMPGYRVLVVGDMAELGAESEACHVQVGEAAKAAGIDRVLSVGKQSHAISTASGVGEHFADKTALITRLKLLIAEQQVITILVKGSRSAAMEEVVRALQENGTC
Protocol: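 In vitro enzymatic inhibition assays (ProFoldin kits) for 12 purified essential E. coli enzymes or complexes, each treated with 218 active antibacterial compounds at 100 µM for 2 h at 37°C. Read-outs were fluorescence or absorbance (phosphate detection, dye binding), converted to activity via standard curves and expressed relative to untreated DMSO controls.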

| Structure (SMILES) | relative enzymatic activity |
| --- | --- |
| Oc1cc(Cl)ccc1Oc1ccc(Cl)cc1Cl | 1.12 ± 0.27 |
| Cc1c(N)nc([C@H](CC(N)=O)NC[C@@H](N)C(N)=O)nc1C(=O)N[C@H](C(=O)N[C@@H](C)[C@H](O)[C@@H](C)C(=O)N[C@@H](C(=O)NCCc1nc(-c2nc(C(=O)NCCC[S+](C)C)cs2)cs1)[C@@H](C)O)[C@@H](O[C@H]1O[C@H](CO)[C@H](O)[C@@H](O)[C@H]1O[C@H]1O[C@H](CO)[C@@H](O)[C@H](OC(N)=O)[C@@H]1O)c1cnc[nH]1 | 1.15 ± 0.074 |
| O=S(=O)(O)O.Oc1cccc2cccnc12 | 0.951 ± 0.29 |
| CC(=O)[O][Hg][c]1ccccc1 | 1.08 ± 0.26 |
| CCn1cc(C(=O)[O-])c(=O)c2cc3c(cc21)OCO3.[K+] | 0.962 ± 0.22 |
| Cc1c(N)nc([C@H](CC(N)=O)NC[C@@H](N)C(N)=O)nc1C(=O)N[C@H](C(=O)N[C@@H](C)[C@H](O)[C@@H](C)C(=O)N[C@@H](C(=O)NCCc1nc(-c2nc(C(=O)NCCC[S+](C)C)cs2)cs1)[C@@H](C)O)[C@@H](O[C@H]1O[C@H](CO)[C@H](O)[C@@H](O)[C@H]1O[C@H]1O[C@H](CO)[C@@H](O)[C@H](OC(N)=O)[C@@H]1O)c1c[nH]cn1 | 0.537 ± 0.75 |
| CCCCCCCCCCCCCCCC[n+]1ccccc1.[Cl-] | 0.0685 ± 0.0074 |
| COP(=S)(OC)Oc1cc(Cl)c(Cl)cc1Cl | 1.05 ± 0.2 |
| O=[N+]([O-])C(Br)(CO)CO | 0.946 ± 0.23 |
| [O-][n+]1ccccc1[S][Zn][S]c1cccc[n+]1[O-] | 0.973 ± 0.15 |
| C[CH2][Hg][S]c1ccccc1C(=O)[O-].[Na+] | 0.982 ± 0.28 |
| CCCCCCCCCCCCCCCC[N+](C)(C)C.[Br-] | 0.112 ± 0.021 |
| CN(C)[C@@H]1C(=O)C(C(N)=O)=C(O)[C@@]2(O)C(O)=C3C(=O)c4c(O)cccc4[C@](C)(O)[C@H]3C[C@@H]12 | 0.983 ± 0.2 |
| Cc1nc2c(=O)n(C)c(=O)nc-2n(C)n1 | 0.965 ± 0.26 |
| CN(C)[C@@H]1C(=O)[C@@H](C(N)=O)C(=O)[C@@]2(O)C(=O)[C@H]3C(=O)c4c(O)ccc(Cl)c4[C@@](C)(O)[C@H]3C[C@@H]12 | 1.2 ± 0.021 |
| O=[N+]([O-])c1ccc(N(CCO)CCO)c2c1no[n+]2[O-] | 0.923 ± 0.15 |
| O=C1C=C2C(=CCOC2O)O1 (centres undefined) | 0.903 ± 0.18 |
| CN(C)[C@@H]1C(=O)[C@H](C(N)=O)C(=O)[C@@]2(O)C(=O)[C@@H]3C(=O)c4c(O)cccc4[C@@](C)(O)[C@H]3C[C@@H]12 | 0.998 ± 0.19 |
| Cn1ncnc2c(=O)n(C)c(=O)nc1-2 | 0.797 ± 0.21 |
| CNC1C(O)C(OC2C(N)CC(N)C(OC3OC(C(C)O)C(O)C(O)C3N)C2O)OCC1(C)O (centres undefined) | 0.95 ± 0.18 |
| CN[C@H]1C[C@@H](N)[C@H](O)[C@@H](O[C@@H]2O[C@H](CO)[C@H](O)[C@@H]3O[C@@]4(O[C@H]23)O[C@H]([C@@H](N)CO)[C@H](O)[C@H](O)[C@H]4O)[C@@H]1O | 1.17 ± 0.035 |
| CC(=O)Oc1ccc(Cl)c2cccnc12 | 0.983 ± 0.21 |
| CN1C(=O)[C@]23CC4=CC=C[C@H](O)[C@H]4N2C(=O)[C@@]1(CO)SS3 | 0.973 ± 0.26 |
| CCCCCCCCCCCCCCCC[n+]1ccccc1 | 0.08 ± 0.011 |
